# ELG1 DNA repair = blocks ELG1-dependent DNA repair in HEK293T cells | HEK293T ELG1-luciferase reporter, luminescence, 16 h; DNA damage induced by 5-fluorouridine | Potency, µM (doses to about 46.1 µM), for the others: at the top dose activity change, negative = inhibition, most hits filed as inhibitors | 330,000 tested, 2.3% active | AID 504467; also: % is scaled to controls: 0 for no effect and ±100 for the full control effect; nearly all actives have a fitted effect of over 55% in size
#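 In this reporter screen, reduction of luminescence relative to DMSO vehicle indicated activity. Compounds and 5-fluorouridine were added together to 2,000 cells per well, incubated for 16 hr at 37 °C, then developed with ONE-Glo.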
# KB-3-1 tox = kills parental KB-3-1 adenocarcinoma cells; Potency, µM (doses to about 46.1 µM), most hits filed as cytotoxic; KB-3-1 viability, CellTiter-Glo ATP luminescence, 72 h; 400,000 tested, 1.4% active; also: % is scaled to controls: 0 for no effect and ±100 for the full control effect; nearly all actives have a fitted effect of over 60% in size
#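 Luminescent ATP read-out (CellTiter-Glo) measures survival of drug-naive KB-3-1 cells after 72 h compound exposure at 37 °C. Titration series was screened from lowest to highest concentration, with DMSO vehicle plates as background controls.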
# MCF10A rereplic = induces DNA re-replication in MCF 10a normal breast cells; Potency, µM (titrated, usually from 46.1 µM), without a hit: top-dose activity, positive = re-replication, most hits filed as activators; 350,000 tested, 2.9% active; MCF 10A DNA re-replication, Hoechst nuclear intensity, 48 h; also: % of control where 0% means no effect; nearly all actives have a fitted effect of over 50% in size
# SW480 rerep = inducers of DNA re-replication in SW480 colon cancer cells; SW480 DNA re-replication, Hoechst DNA content imaging, 48 h; Potency, µM (doses to about 46.1 µM), without a hit: at the highest dose re-replication activation, hits mostly activators; 340,000 tested, 1.8% active; AID 624297; also: % of control where 0% means no effect; nearly all actives have a fitted effect of over 55% in size
#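 DNA re-replication was detected as more nuclei of elevated Hoechst intensity after 48 hr exposure to compound (23 nL pinned per well of 250 cells).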
# KB-V1 MDR tox = kills drug-selected multidrug resistant KB-V1 cells | KB-V1 MDR cells viability, CellTiter-Glo, 72 h | 400,000 tested, 3.4% active | Potency, µM (series often up to 46.1 µM), actives largely listed as cytotoxic; also: % is scaled to controls: 0 for no effect and ±100 for the full control effect; nearly all actives have a fitted effect of over 60% in size
#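 Drug-selected KB-V1 cells, grown in DMEM lacking phenol red with 10% FBS, receive compound titrations; after three days at 37 degrees C, surviving cell ATP is quantified by CellTiter-Glo luminescence and responses normalized and curve-fitted.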
# The depositor's hits bear a star; i = inactive; u = inconclusive; x = not tested or not shown; [ ] = remark or other dose. Hits are enriched below; roughly 8.1% of the tested compounds scored in any of these assays. Calls follow the shape of the dose curve; as a rule, active = well fitted curve in the direction sought with a large enough effect; inconclusive = small, poorly fitted or top-dose-only effect, or another doubt; inactive = no such curve, though single readings can be large; an effect the other way counts as inactive or inconclusive. Potency is read from the fitted curve at half-maximal effect.
SMILES,ELG1 DNA repair,KB-3-1 tox,MCF10A rereplic,SW480 rerep,KB-V1 MDR tox
CN=c1scc(-c2ccc(OC)cc2)n1/N=C(\C)c1cccnc1,18.3µM*,u,29.8%,13.2%,u
O=C(Cc1cccc(C(F)(F)F)c1)Nc1cccc(S(=O)(=O)N2CCCC2)c1,-5.7%,x,7.8%,7.5%,x
O=C(CCl)N(C1CCCC1)C1CCS(=O)(=O)C1 (centres undefined),u,u,u,20.6µM*,i
CC(=O)O[C@H]1C(=O)[C@@]2(C)C([C@H](OC(=O)c3ccccc3)[C@]3(O)C[C@H](OC(=O)[C@H](O)[C@@H](NC(=O)c4ccccc4)c4ccccc4)C(C)=C1C3(C)C)[C@]1(OC(C)=O)CO[C@@H]1C[C@H]2O (some centres undefined),-24.6%,0.058µM*,u,2.06µM*,u
CC(=O)N(Cc1ccc(F)cc1)c1cccc(C)c1C,0.2%,i,-15.4%,u,u
O=c1[nH]c(CSc2nc3ccccc3o2)nc2c1cnn2-c1ccccc1,-0.4%,i,u,-1.0%,i
COc1cc(C(=O)Nc2nc3ccccc3s2)ccc1OCc1c(C)noc1C,u,u,u,16.4µM*,i
COc1ccc(S(=O)(=O)N2CCC(NC(=O)OCc3c(Cl)cccc3Cl)CC2)cc1,-17.9%,i,u,5.0%,8.2µM*
Cc1noc(C)c1C(=O)N1CCN(c2ccc(OCc3ccccc3)cc2)CC1,-25.5%,u,u,-10.6%,14.6µM*
Cc1ccc2nc(N3CCC(C(=O)O)CC3)nc(-c3ccccc3)c2c1,14.2%,i,20.6µM*,0.1%,i
O=C(CCc1ccccn1)NC1CCCc2c1cnn2-c1ccc(F)cc1F (centres undefined),u,u,-2.1%,-4.1%,20.6µM*
O=C(Cc1ccc(Br)cc1)Nc1ncc([N+](=O)[O-])s1,-5.1%,20.6µM*,u,6.5%,u
COc1ccc(C(OC(=O)c2c(C)noc2C)C(=O)NC2CCCC2)cc1 (centres undefined),24.0%,i,-6.1%,-9.5%,5.17µM*
COCCNc1nc2cc(-c3ccsc3)sc2c(=O)n1C,x,i,x,x,i
Cc1c(C(=O)OCC(C)C)[nH]c2c1C(=O)CC(c1ccco1)C2 (centres undefined),u,i,18.4µM*,0.517µM*,u
C=C1CCN([C@@H](CC(C)C)C(=O)NCCCc2ccccc2)S(=O)(=O)c2ccccc21,x,i,16.1%,26.3%,i
COc1ccc(Cn2c(SCC(=O)N3CCN(c4ccc(F)cc4)CC3)nc3ccccc32)cc1,x,u,x,x,i
COc1cccc(CNC(=O)CN(C)S(=O)(=O)c2cccc3cccnc23)c1,-1.7%,i,0.8%,-0.6%,i
C=CCn1c(=O)c2ccccc2n2c(SCC(=O)Nc3sc(C)c(CC)c3C(=O)OCC)nnc12,u,i,u,-41.1%,u
CCCCOc1ccc(NC(=O)C2OC3OC(C)(C)OC3C3OC(C)(C)OC23)cc1 (centres undefined),23.4%,i,-3.2%,2.6%,i
O=C1NC2c3ccccc3CC2O1 (centres undefined),7.6%,u,21.4%,-2.5%,u
CC(=O)c1sc(-c2ccc(F)cc2)cc1NS(=O)(=O)c1ccc(C)cc1,18.3µM*,i,-4.7%,-1.7%,u
CCOCCn1ccc2c(OCC(=O)NCc3ccccc3)cccc2c1=O,1.5%,i,-3.0%,1.7%,u
CCn1c(SCC(=O)Nc2ccc(C)cc2Br)nnc1-c1nonc1NC(C)=O,x,i,x,x,i
CCN(CC)S(=O)(=O)c1cccc(NC(=O)COC(=O)c2[nH]c(C)c(C(C)=O)c2C)c1,x,u,x,x,i
SMILES,ELG1 DNA repair,KB-3-1 tox,MCF10A rereplic,SW480 rerep,KB-V1 MDR tox
COc1cc(/C=C/C2=NNC(=O)CC2)cc(OC)c1OC,u,0.517µM*,3.8%,1.6%,u
CCCN1CCC(=NNc2ccc(S(=O)(=O)N(CC)CC)cc2[N+](=O)[O-])CC1,u,u,5.7%,u,11.6µM*
Cc1ncoc1C(=O)NC1CCCc2c1cnn2-c1cc(F)cc(F)c1 (centres undefined),x,i,x,x,u
O=C(NCCCNCc1ccccc1)c1ccccn1,2.0%,i,0.4%,0.8%,i
CCc1cc(Cl)c(OC)c(C(=O)NC[C@@H]2CCCN2CC)c1O,x,i,u,-8.2%,u
CCN(CC)S(=O)(=O)c1cccc(C(=O)NCC2CCCO2)c1 (centres undefined),-27.7%,i,23.1µM*,u,i
O=c1ccc2c([nH]1)CCCCCCCCCC2,16.6%,u,u,-0.1%,7.31µM*
Cc1cccc(Cc2c(C)nc3c(-c4ccccc4)c(C)[nH]n3c2=O)c1,x,10.3µM*,x,x,i
Cc1[nH]n2c(=O)cc(-c3ccccc3Cl)nc2c1-c1ccccc1,x,6.51µM*,x,x,i
Cc1nn(Cc2ccc(C(=O)N3N=C(C(F)F)CC3(O)C(F)F)o2)c(C)c1[N+](=O)[O-] (centres undefined),u,i,2.6%,0.2%,u
CCc1ccc(-c2cn3nc(C)c(C)nc3n2)cc1,-1.4%,i,u,15.9%,18.4µM*
Cc1ccc(NC(=O)C2CCCC2)cc1Cl,x,i,4.3%,6.2%,i
COc1ccccc1COC(=O)Nc1c(C)nn(C)c1Cl,-4.3%,i,8.6%,-4.1%,23.1µM*
COc1cc(C(=O)/C=C/c2cccnc2)c([N+](=O)[O-])cc1OC,u,u,23.1µM*,4.9%,i
Cc1nc2ccc(NC(=O)c3cccs3)cc2c(=O)n1Cc1ccc(Cl)cc1,7.31µM*,u,17.5%,0.5%,u
Cc1ccc2nc(N3C(=O)C(O)=C(C(=O)c4ccc(C)o4)C3c3cccc(O)c3)sc2c1 (centres undefined),22.1%,i,23.1µM*,17.0%,i
CNc1ccccc(C(=O)/C=C/c2ccccc2OC)c1=O,23.1µM*,u,u,u,14.6µM*
O=C1C=C(c2cc3ccccc3s2)C[C@@H](c2ccc(F)cc2)C1,16.6%,i,2.5%,-0.7%,i
O=C(O)c1ccccc1N/N=C\c1ccnc2ccccc12,u,u,25.0%,-1.5%,i
COc1ccc(C)cc1NC(=O)CSc1ccc(-c2ccco2)nn1,-11.4%,i,-5.0%,-2.8%,u
C[C@@]12C(=O)Nc3cc(F)ccc3C(=O)N1[C@H]1c3cc(Br)ccc3OC[C@@H]1[C@@H]2c1ccccc1,-6.0%,u,7.31µM*,u,u
Nc1nnc(CCS(=O)(=O)c2cc(Cl)ccc2Cl)s1,u,i,2.0%,-0.4%[9.22 µM],i
CNC(=O)/C(C#N)=C/c1c(N2CCN(c3cccc(Cl)c3)CC2)nc2c(C)cccn2c1=O,20.6µM*,i,2.91µM*,0.4%,i

# Source: PubChem
